Compounds with a hit are over-represented: about 7.9% of the library has one in this group of screens.
HT1080 IDH1KD tx = HT-1080 IDH1 knockdown cell toxicity (counter line); HT-1080 IDH1 knockdown viability, ATP luminescence, 48 h; Potency, µM (highest dose often 46.1 µM), without a hit: top-dose activity, negative = toxicity, actives largely listed as cytotoxic; 2% of 360,000 active; AID 686971;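 further: 0% = DMSO wells and -100% = cell-free medium wells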
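Using the IDH1-knockdown HT-1080 line run in the same batch and compound series as the NT line, viability after 48 h at 37 °C was determined by CellTiter-Glo luminescence and expressed as % activity.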
KB-V1 MDR tox = kills drug-selected multidrug resistant KB-V1 cells; KB-V1 MDR cells viability, CellTiter-Glo, 72 h; Potency, µM (top dose mostly 46.1 µM), most hits filed as cytotoxic; 3.4% of 400,000 active; AID 1347076; further: on the % scale 0 is the no-effect control and ±100 the full control effect; nearly all actives have a fitted effect of over 60% in size
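Drug-selected KB-V1 cells, grown in DMEM lacking phenol red with 10% FBS, receive compound titrations; after three days at 37 degrees C, surviving cell ATP is quantified by CellTiter-Glo luminescence and responses normalized and curve-fitted.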
KB-3-1 cytotox = KB-3-1 parental cell cytotoxicity. KB-3-1 viability, CellTiter-Glo ATP luminescence, 72 h. 1.4% of 400,000 active. AID 1347075. Potency, µM (top dose mostly 46.1 µM), hits mostly cytotoxic; further: on the % scale 0 is the no-effect control and ±100 the full control effect; nearly all actives have a fitted effect of over 60% in size
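Parental KB-3-1 viability, qHTS format: 72 h compound exposure, 37 °C; CellTiter-Glo; media-only wells and DMSO plates as controls; concentration-effect fits on corrected data.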
HT1080-NT tox = kills 2HG-producing HT-1080-NT fibrosarcoma cells; Potency, µM (series often up to 46.1 µM), inactives show top-dose activity, negative = less viability, hits mostly cytotoxic; AID 686970; HT-1080-NT fibrosarcoma viability, CellTiter-Glo ATP luminescence, 48 h; 1.6% of 360,000 active;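 further: NT is the 2HG producing partner of a matched IDH1 knockdown line; 0% = DMSO-treated cells and -100% = media-only wells without cells; nearly all actives have a fitted effect of over 55% in size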
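HT-1080-NT fibrosarcoma cells (2HG-overproducing), 750 cells/well in RPMI with 5% FBS, dosed after 2 h and incubated 48 h at 37C. CellTiter-Glo luminescence normalized to DMSO and no-cell wells; concentration-response curves fitted and classed.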
MCF10A rereplic = induces DNA re-replication in MCF 10a normal breast cells; 2.9% of 350,000 active; MCF 10A DNA re-replication, Hoechst nuclear intensity, 48 h; AID 624296; Potency, µM (titrated, usually from 46.1 µM), for inactives: at the highest dose activity, positive = re-replication, hits mostly activators; further: % of control where 0% means no effect; nearly all actives have a fitted effect of over 50% in size
SW480 rereplic = inducers of DNA re-replication in SW480 colon cancer cells; 1.8% of 340,000 active; Potency, µM (highest dose often 46.1 µM), for inactives: top-dose re-replication activation, most hits filed as activators; AID 624297; SW480 DNA re-replication, Hoechst DNA content imaging, 48 h; further: % of control where 0% means no effect; nearly all actives have a fitted effect of over 55% in size
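DNA re-replication was detected as more nuclei of elevated Hoechst intensity after 48 hr exposure to compound (23 nL pinned per well of 250 cells).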
Starred values were filed as active, the others as inactive; [ ] = remark or other dose. The call rests on the fitted dose curve; in most records, active means well fitted curve in the direction sought with a large enough effect; inconclusive means small, poorly fitted or top-dose-only effect, or another doubt; inactive means no such curve, though single readings can be large; an effect the other way counts as inactive or inconclusive. Potency means the concentration at half of the fitted maximal effect.

How did O=C(NCc1ccc(Cl)cc1)c1ccc2c(Cl)c3c(nc2c1)CCCC3 do in these assays?
KB-V1 MDR tox: inactive; KB-3-1 cytotox: inactive

How did Cc1ccc(C(=O)NCCCNC(=O)c2ccc(Cl)cc2)cn1 do in these assays?
HT1080 IDH1KD tx: -1.4%; KB-V1 MDR tox: inactive; KB-3-1 cytotox: inactive; HT1080-NT tox: 2.7%; MCF10A rereplic: 2.1%; SW480 rereplic: 0.5%

What do the screens show for `CC(C)(C)c1ccc(CSc2nnc(-c3ccccn3)n2Cc2ccco2)cc1`?
HT1080 IDH1KD tx: inconclusive; KB-V1 MDR tox: inactive; KB-3-1 cytotox: inconclusive; HT1080-NT tox: inconclusive; MCF10A rereplic: 16.4µM*; SW480 rereplic: inconclusive

How did COc1cc(NC(=O)c2cc(-c3cccnc3)nc3ccc(Br)cc23)cc(OC)c1 do in these assays?
HT1080 IDH1KD tx: 1.6%; KB-V1 MDR tox: inactive; KB-3-1 cytotox: inconclusive; HT1080-NT tox: 3.1%; MCF10A rereplic: 16.4µM*; SW480 rereplic: -3.5%

What do the screens show for `O=C(NCc1cc(C(F)(F)F)cc(C(F)(F)F)c1)C1CC(c2ccccc2F)=NO1` (centres undefined)?
HT1080 IDH1KD tx: -24.6%; KB-V1 MDR tox: inactive; KB-3-1 cytotox: inactive; HT1080-NT tox: 0.0%; MCF10A rereplic: -0.7%; SW480 rereplic: -3.3%

Results for O=C(Nc1cc(S(=O)(=O)N2CCOCC2)ccc1N1CCCC1)C1COc2ccccc2O1 (centres undefined) ?
HT1080 IDH1KD tx: -1.5%; KB-V1 MDR tox: inactive; KB-3-1 cytotox: inactive; HT1080-NT tox: 0.9%; MCF10A rereplic: 2.5%; SW480 rereplic: 3.9%

What do the screens show for `O=C(Nc1ccc([N+](=O)[O-])cc1)Nc1ccc(Cl)cc1F`?
HT1080 IDH1KD tx: -11.8%; KB-V1 MDR tox: 18.4µM*; KB-3-1 cytotox: inconclusive; HT1080-NT tox: -2.8%; MCF10A rereplic: inconclusive; SW480 rereplic: inconclusive

What do the screens show for `Cc1c(NC(=O)c2nn3c(c2Br)NC(c2ccccc2)CC3C(F)(F)F)c(=O)n(-c2ccccc2)n1C` (centres undefined)?
HT1080 IDH1KD tx: 22.2%; KB-V1 MDR tox: 16.4µM*; KB-3-1 cytotox: inactive; HT1080-NT tox: 11.1%; MCF10A rereplic: -68.5%; SW480 rereplic: -166.4%

How did O=C(OCC(=O)N1CCN(c2ccccc2)CC1)c1ccccc1[N+](=O)[O-] do in these assays?
HT1080 IDH1KD tx: 5.7%; KB-V1 MDR tox: inactive; KB-3-1 cytotox: inactive; HT1080-NT tox: 1.5%; MCF10A rereplic: 0.3%; SW480 rereplic: 1.5%

How did CN1CCN(c2ccc(Cl)cc2NC(=O)c2cccc(S(=O)(=O)N(C)C)c2)CC1 do in these assays?
HT1080 IDH1KD tx: 14.3%[9.24 µM]; KB-V1 MDR tox: inactive; KB-3-1 cytotox: inactive; HT1080-NT tox: inconclusive; MCF10A rereplic: 7.0%; SW480 rereplic: -1.4%

What do the screens show for `CCn1cc(C2=NCCO2)c2ccccc21`?
HT1080 IDH1KD tx: 0.9%; KB-V1 MDR tox: inactive; KB-3-1 cytotox: inactive; HT1080-NT tox: -5.8%; MCF10A rereplic: 2.3%; SW480 rereplic: -10.2%

Results for Cn1c(SCC(=O)Nc2cc(Cl)cc(Cl)c2)nnc1-c1ccc2nonc2c1 ?
HT1080 IDH1KD tx: -2.5%; KB-V1 MDR tox: inconclusive; KB-3-1 cytotox: inactive; HT1080-NT tox: -11.1%; MCF10A rereplic: 18.4µM*; SW480 rereplic: 18.4µM*

Results for CC[C@@H](C)[C@H](NC(=O)OC(C)(C)C)c1nnc(S(=O)(=O)Cc2cc(C)ccc2C)o1 ?
HT1080 IDH1KD tx: 10.3µM*; KB-V1 MDR tox: inconclusive; KB-3-1 cytotox: inactive; HT1080-NT tox: 16.4µM*; MCF10A rereplic: 4.11µM*; SW480 rereplic: 12.7%

What do the screens show for `COc1ccc(N=Cc2c(O)n(-c3ccc(OC)cc3)c(=O)c3ccccc23)cc1`?
HT1080 IDH1KD tx: 19.3%; KB-V1 MDR tox: inactive; KB-3-1 cytotox: inactive; HT1080-NT tox: 16.8%; MCF10A rereplic: inconclusive; SW480 rereplic: 20.0%

What do the screens show for `COc1cc(/C=N/Nc2ccc([N+](=O)[O-])cn2)cc(OC)c1O`?
HT1080 IDH1KD tx: inconclusive; KB-V1 MDR tox: inactive; KB-3-1 cytotox: inactive; HT1080-NT tox: inconclusive; MCF10A rereplic: 20.6µM*; SW480 rereplic: 16.4µM*
